The record followed here is PubChem BioAssay (NCI).

Each structure is given as a SMILES string. Compounds without any hit were thinned out: in the full panel of roughly 83,000, 20% have a hit.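 Each cell line was grown in a 96-well plate and treated with one concentration of compound for 48 hours. Values below 10 were considered active.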 A number with no mark means an inactive call. Activity calls are given as the source filed them.

What all share (assay): NCI-60 one-dose screen, 48 h (100 = growth as untreated, 0 = no growth, -100 = all killed)
Common to all, as to details: 10 µM unless noted

For assay [1], the system named is RPMI-8226 leukemia.
The subject of assay [2] is OVCAR-8 ovarian.
For assay [3], the system named is OVCAR-5 ovarian.
Assay [4] has as its system OVCAR-4 ovarian.
Assay [5] has as its system SK-OV-3 ovarian.
Assay [6] concerns OVCAR-3 ovarian.
The subject of assay [7] is HS 578T breast.
In assay [8] the test system is NCI/ADR-RES ovarian.
The subject of assay [9] is T-47D breast.
For assay [10], the system named is BT-549 breast.
For assay [11], the system named is MDA-MB-435 melanoma.
Assay [12] concerns SW-620 colon.
For assay [13], the system named is MCF7 breast.
Assay [14] has as its system HCT-116 colon.
In assay [15] the test system is HCC-2998 colon.
The test system of assay [16] is KM12 colon.
Assay [17] concerns IGROV1 ovarian.

Consider `CCOC(=O)/C=c1\sc2n(c1=O)C1C(NN=2)N(CC)C(=O)N1CC` (configuration not stated), for which the growth in [1] is 64.6%; in [2] it was 84.2%; in assay [3], 84.8%; in assay [4] it was 91.2%; in [5], 89.2%; in assay [6], 14.8%. Also, the growth in assay [7] was 61.5%; in assay [8] it was 53.1%; in assay [9], 84%; in [10] it was 57.7%; in assay [11], -17.8% (active); in assay [12], 31.7%. The growth in assay [13] is 11%; in assay [14], 28.8%; in [15], 77.1%; in assay [16], 36%.
As for `Nc1nc(N)c2c(n1)NC(c1ccc(Cl)cc1)CC(c1ccc(Nc3nc(NCCO)nc(Nc4ccc(Cl)cc4)n3)cc1)=N2` (configuration not stated), the growth in [1] was -32.5% (active); in assay [2], 17.6%; in assay [3] it was 84.8%; in assay [4] it was 34.6%; in assay [5] it was 100%; in assay [17] it was 37%. In addition, the growth in assay [7] is 55.7%; in assay [8], 56.5%; in assay [9] it was 51.9%; in assay [10], 58.3%; in [11] it was 5.23% (active); in assay [12] it was -36.2% (active). In addition, the growth is -75.1% (active) in assay [13], -84.8% (active) in assay [14], 18.6% in assay [15] and 11.5% in assay [16].
For the molecule `COc1ccc([C@H]2[C@H](O)C(=O)N2c2cc(OC)c(OC)c(OC)c2)cc1O`, the growth in assay [1] is 16.5%; in assay [2] it was -11.5% (active); in [3], 30.1%; in assay [4] it was 70.3%; in assay [5], 21.4%; in assay [17], 26.7%. Further, the growth in assay [7] was 5.02% (active); in [8] it was 18.6%; in assay [9], 75.8%; in [10], -9.8% (active); in assay [11] it was -13.1% (active); in assay [12] it was 17%. Further, the growth in assay [13] is 8.66% (active); in assay [14], -8.58% (active); in [16], 13.1%.
With `CC(=O)Nc1cccc(-n2cnc3cc(-c4ccc(O)cc4)ccc32)c1`, the growth was 20.3% in [1]; 28.8% in [2]; 66.7% in assay [3]; 66.4% in assay [4]; 32.9% in assay [5]; 41.1% in assay [17]. Moreover, the growth in assay [7] was -17.1% (active); in assay [8] it was 18.5%; in assay [9] it was 27.7%; in assay [10] it was 49.2%; in assay [11] it was -17.7% (active); in assay [12] it was 19.4%. The growth was 31.4% in assay [13], 20.8% in [14] and 20.6% in assay [16].
On to `CC1COc2c(N3CCN(C)CC3)c(F)cc3c(=O)c(C(=O)N/N=C/c4cc[nH]c4)cn1c23` (configuration not stated), for which the growth in assay [1] was 45.3%; in assay [2], 19.4%; in assay [3], 77.8%; in [5], 61.6%; in [7], 67.5%; in [8], 94.2%. The growth in assay [9] was 47.2%; in assay [10], 59.5%; in assay [11] it was 12.2%; in [12], -46.4% (active); in assay [13], -5.35% (active); in assay [14], -80.1% (active). Moreover, the growth in assay [15] was 22.6%; in assay [16], 46.4%.
For the molecule `COc1cnc2c(c1)C(=O)c1c-2n(CCCn2ccnc2)c(=O)c2cc(OC)c(OC)cc12`, the growth in assay [1] was -26.7% (active); in assay [2], -93.9% (active); in [3], -40.7% (active); in assay [4] it was -18.3% (active); in assay [17], -20.6% (active); in assay [7], 57.1%. The growth in assay [8] was 1.35% (active); in assay [9], -61.3% (active); in assay [10], -0.217% (active); in assay [11], 20.5%; in [12], -77.7% (active); in [13], -61.8% (active). Also, the figures for the growth in assay [14], in [15] and in assay [16] were -90.2% (active), 24.6% and 27.1%, respectively.
As for `COC(=O)[C@@]1(C)CC[C@]2(C)CC[C@]3(C)C(=CC(=O)[C@@H]4[C@@]5(C)Cc6c(n(CC#CCN7CCN(C)CC7)c7ccccc67)C(C)(C)[C@@H]5CC[C@]43C)[C@@H]2C1`, the growth in assay [1] was 69.5%; in assay [2] it was 93.8%; in assay [3], 86.7%; in [5], 122%; in assay [17] it was 89%; in [7], 88.1%. In addition, the growth is 86.5% in [8]; 84.8% in [9]; 90.5% in [10]; 40.3% in assay [11]; -63.4% (active) in assay [12]; -32.4% (active) in [13]. Further, the growth is -28.7% (active) in assay [14], 94.8% in [15] and 52.8% in [16].
Take `COc1cc2c3c(n(CCCNC4CCCCC4)c(=O)c2cc1OC)-c1cc2c(cc1C3=O)OCO2`: the growth in assay [1] was -46.5% (active); in assay [2], -66.8% (active); in assay [3], -86.4% (active); in [4], 93.2%; in assay [5], 104%; in assay [17] it was -30.9% (active). In addition, the growth in [7] is 90.5%; in assay [8], -22.9% (active); in assay [9], 91.5%; in assay [10], 78.2%; in assay [11], 102%; in [12] it was -76.8% (active). The growth was -78.1% (active) in assay [13], -72.3% (active) in assay [14], 73.3% in [15] and 57.4% in [16].
On to `C=C(C)[C@@H]1CC[C@]2(C)[C@H](CC=C3[C@@H]4CC(C)(C)CC[C@]4(C(=O)NCC#CCN4CCN(C)CC4)CC[C@]32C)[C@@]1(C)CCC#N`, for which the growth in assay [1] is 42.4%; in assay [2] it was 85.9%; in assay [3], 89.8%; in assay [4], 70.6%; in assay [17], 54.3%; in assay [7], 71.7%. Moreover, the growth in assay [8] was 62.5%; in assay [9], 61.7%; in [10], 69.3%; in assay [11] it was 24.2%; in assay [12], 43.8%; in [13], 27%. The results for the growth in assay [14], in assay [15] and in [16] were 17.5%, 55.2% and 43.6%, respectively.
Regarding `Nc1nc(N)c2c(n1)NC(c1ccccc1)CC(c1ccc(Nc3nc(NCCO)nc(Nc4ccc(Cl)cc4)n3)cc1)=N2` (configuration not stated), the growth in [1] was -56.2% (active); in assay [2], -20% (active); in assay [3], 111%; in [4], 57.2%; in assay [5] it was 116%; in [17], 64.3%. Besides, the growth in [7] was 79.9%; in [8] it was 48.4%; in assay [9], 62.1%; in assay [10], 79.3%; in assay [11], 41.8%; in assay [12], -83.3% (active). Moreover, the growth in assay [13] was -71.3% (active); in assay [14] it was -92.7% (active); in [16], 47%.
Take `Cn1c2ccc(Br)cc2c2c3c(c4c5cc(F)ccc5oc4c21)C(=O)N(O)C3=O`: the growth in assay [1] was 76.7%; in assay [2], 75.1%; in assay [3] it was 108%; in assay [4], 103%; in assay [5], 90.2%; in assay [17], 63.5%. The growth in assay [7] is 92.8%; in assay [8], 75.5%; in [10] it was 89.4%; in [11], 101%; in assay [12] it was 54.5%; in assay [13] it was 41.3%. Moreover, the growth was 75% in assay [14], 94.6% in assay [15] and 92.6% in [16].
Consider `C/C(Cc1ccc(Cl)cc1)=C(/c1ccccc1)c1ccc(OCCN)cc1`, for which the growth in [1] is 101%; in assay [2], 101%; in assay [3], 97.4%; in assay [4], 101%; in assay [5], 117%; in [7] it was 97.1%. The growth was 94.8% in assay [8]; 101% in [9]; 95.3% in [10]; 95.1% in assay [11]; 102% in [12]; 99.9% in assay [13]. Besides, the growth in assay [14] is 102%; in [16], 103%.
With `Cn1c2ccccc2c2c3c(c4c5ccc(Br)cc5oc4c21)C(=O)N(O)C3=O`, the growth is 64.6% in [1]; 73.1% in [2]; 110% in [3]; 85.3% in [4]; 101% in [5]; 69.7% in assay [17]. Moreover, the growth is 102% in [7]; 92.5% in assay [8]; 19.5% in assay [9]; 64.9% in [10]; 88.5% in assay [11]; 59.3% in assay [12]. Besides, the growth was 19.2% in [13], 65.7% in [14], 91.8% in [15] and 92.4% in assay [16].
